# Source: PubChem (National Center for Advancing Translational Sciences (NCATS))
# aSyn yeast inh – alpha-synuclein toxicity inhibition in yeast; Potency, µM (series often up to 46.1 µM), without a hit: at the top dose growth rescue (activation), actives largely listed as activators; Yeast expressing alpha-synuclein, growth rescue, BacTiter-Glo, 24 h; 370,000 tested, 0.14% active; AID 652106; note: % of control where 0% means no effect; nearly all actives have a fitted effect of over 65% in size
#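 Screening used galactose-induced yeast with toxic alpha-synuclein levels, exposed to compound for 24 hr at 30 deg C. Cell growth, read with BacTiter-Glo luminescence, gave the measured signal.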
# FUS suppressor – rescues growth of FUS-expressing yeast. S. cerevisiae FUS-expressing, growth rescue, OD600, 24 h. Potency, µM (highest dose often 76.6 µM), hits mostly activators. 390,000 tested, 0.24% active. AID 1347120;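 note: plate controls were DMSO vehicle for no effect and reference control for full effect; nearly all actives have a fitted effect of over 55% in size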
#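 FUS-expressing yeast, raffinose-pregrown, induced in 2% galactose minimal medium at OD 0.005; compounds in a dilution series, 24hr at 30C. Growth restoration read as absorbance at 600 nm. CP55940 positive control, DMSO negative.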
# Abeta yeast res – A-beta toxicity reversal in yeast; 410,000 tested, 0.063% active; Potency, µM (top dose mostly 46.1 µM), usual class: activators; yeast expressing A-beta42, growth rescue, OD600, 48 h; response scale: 0% DMSO, 100% iron-clioquinol control; AID 1347071; note: nearly all actives have a fitted effect of over 55% in size
#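 Growth rescue measured by 600 nm absorbance after 48 h yeast culture at 30 C with compound. Values normalized between DMSO and an equimolar ferric chloride plus clioquinol control.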
# TDP43 rescue – TDP-43 toxicity inhibition in yeast; TDP-43 expressing yeast growth rescue, BacTiter-Glo, 24 h; Potency, µM (titrated, usually from 46.1 µM), for inactives: at the highest dose growth rescue (activation), hits mostly activators; 410,000 tested, 1.8% active; note: % of control where 0% means no effect; nearly all actives have a fitted effect of over 50% in size
#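 Cell-based yeast growth screen: TDP-43 expression induced in galactose, inoculum OD600=0.02 after raffinose pregrowth to mid-log. Read-out BacTiter-Glo luminescence at 24 hr, 30 deg C; inhibition of toxicity seen as signal increase.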
# * marks the source's active call; other numbers are inactive results; i = inactive; ? = inconclusive; · = no result given; ! = not confirmed by another sample; [ ] = another dose, or the depositor's remark. A selection: hits, their analogues and other compounds. The true share with any hit is near 2.1%. Calls come from the whole dose curve; as a rule, active = well fitted curve in the direction sought with a large enough effect; inconclusive = small, poorly fitted or top-dose-only effect, or another doubt; inactive = no such curve, though single readings can be large; an effect the other way counts as inactive or inconclusive. Potency is the fitted concentration of half-maximal effect.
SMILES,aSyn yeast inh,FUS suppressor,Abeta yeast res,TDP43 rescue
COC1=Cc2c(ccc3ccc(=O)oc23)OC1(C)C,·,i,i,12.6µM*
Cc1ccc2[nH]cc(C(c3ccccc3)c3cccs3)c2c1 (stereo not drawn),·,i,i,8.91µM*
CC1CCCN(c2ncnc3c2cnn3-c2ccc(Cl)cc2)C1 (stereo not drawn),-1.0%,i,i,14.1µM*
CCC(=O)N1CCc2cc(S(=O)(=O)CCC(=O)Nc3ccc(Cl)c(C(F)(F)F)c3)ccc21,·,i,i,15.9%
O=C(Nc1ccc(F)cc1)OCc1cn(Cc2ccccc2F)nn1,·,i,·,·
COC1=CC(=O)c2nc(Cl)ccc2C1=O,?,i,i,12.6µM*
CCCCC(=O)Nc1ncc([N+](=O)[O-])s1,0.4%,i,i,15.8µM*
CN(C)c1ccc(C(CNC(=O)c2ccc(C(C)(C)C)cc2)N2CCCC2)cc1 (stereo not drawn),·,i,i,2.9%
Cc1ccc(NS(=O)(=O)c2ccc(-c3cc(C)no3)cc2)c(Br)c1,·,i,i,22.4µM*
N#Cc1ccccc1OCC(=O)Nc1ccc2c(c1)OCCO2,2.7%,·,i,?
O=C(NCc1cccc(Cl)c1)c1ccc2nc(N3CCOCC3)sc2c1,3.9%,i,i,25.1µM*
Cc1cc2nnc(SCc3ccc(F)cc3)n2c2ccccc12,23.7%,i,i,35.5µM*
O=S(=O)(NCCc1csc(-c2ccc(F)cc2)n1)c1ccc(Cl)cc1,·,i,6.31µM*,11.2µM*
C=C(c1nc2ccccc2s1)C1Cc2cccc3c2N(CCC3)C1 (stereo not drawn),-78.2%,·,·,·
COc1ccc(Cn2c(=O)c3cccnc3n(Cc3cccc(F)c3)c2=O)cc1,·,i,i,16.4%
CO/N=C1\CCn2c1c(C)c1ccccc12,-0.4%,i,i,-13.4%[1.82 µM]
COc1ccc(Cl)cc1NC(=O)NCC1CCN(C(=O)OC(C)(C)C)CC1,-10.5%,31.6µM*,i,-12.4%
C=CCn1c(SCCC)nc2ccccc2c1=O,0.3%,·,·,·
C[C@H]1C2CC(OC(=O)NCc3ccc(Cl)cc3)C(C2)[C@H]2CCCCN21 (stereo partly drawn),·,i,·,·
CC(=O)N1CCc2c(sc3c2c(=O)n(-c2ccccc2)c(=O)n3Cc2ccccc2Cl)C1,0.3%,·,i,8.9%
c1ccc(Cc2nn3c(Cn4nnc5ccccc54)nnc3s2)cc1,-19.1%,i,i,-5.2%
O=C(N/N=C\c1ccccn1)C1COc2cc3ccccc3cc2O1 (stereo not drawn),20µM*,i,?,8.9%
CCO[C@H]1OC(C(=O)NCc2ccccc2)=C[C@@H](c2ccc(C(F)(F)F)cc2)[C@@H]1CCCO,?,?,i,3.5%
Fc1ccc(NC(=S)NCc2ccccc2Cl)cc1,3.5%,i,?,-7.4%
COC(=O)c1ccccc1NC(=O)c1ccc2c(c1)CC(C)O2 (stereo not drawn),5.2%,i,i,12.6µM*
SMILES,aSyn yeast inh,FUS suppressor,Abeta yeast res,TDP43 rescue
O=C(NNC(=S)Nc1ccccc1)c1cc(-c2cccnc2)nc2ccccc12,-3.2%,i,i,?
O=C(NC1=C(Nc2ccc(Cl)cc2)C(=O)c2ccccc2C1=O)c1ccccc1,8.1%,·,i,7.7%
CC(C)N(C(=O)c1cc2c(Cl)nc3ccccc3c2s1)C1CCCCC1,·,i,i,6.8%
C=CCN1C(=O)[C@@H](CC(=O)NCCCOC)[C@]2(C(=O)OC)CCCCC=C12,·,i,·,·
COc1ccc(F)cc1S(=O)(=O)NCCc1csc2nc(-c3cccc(C)c3)nn12,·,?,i,10.3%
N/C(=N\OC(=O)c1ccc(F)cc1)c1cccc([N+](=O)[O-])c1,-8.4%,i,i,12.6µM*
Cc1cc(C(=O)O)c(C)o1,·,i,·,·
COc1ccc(CNC(=O)C2CCN(c3nnc(-n4cccc4CNc4ccc(C)cc4)s3)CC2)c(OC)c1,·,i,i,18.2%
COC(=O)C[C@@H]1CC[C@H]2[C@@H](COc3ccc(NC(=O)Nc4ccccc4)cc3C(=O)N2C)O1,·,i,·,·
CC12CN3CC(C)(CN(C1)C3c1ccc([N+](=O)[O-])o1)C2 (stereo not drawn),-58.1%,i,i,11.2µM*
Cc1ccc(NS(=O)(=O)c2ccc(-c3cnc(C4CC4)o3)cc2)c(C)c1,?,?,·,28.2µM*
Nc1ccccc1SCC(O)Cn1ccc2ccccc21 (stereo not drawn),?,i,i,17.8µM*
O=C(CCNc1ccc(Cl)cc1)c1cccs1,10.1%,i,i,12.2%
Cc1ccc(NC(=O)Cn2c(=O)n(Cc3ccccc3)c(=O)c3c(C)c(C(=O)N(C)C)sc32)c(C)c1,·,i,i,0.0%
Cc1oc2c(c1C(=O)NCc1cccnc1)C(=O)c1ccccc1C2=O,11.0%,i,i,35.5µM*
S=C(NCCc1ccc(Cl)cc1)NC1CCCC1,-13.8%,i,10µM*,20.6%
CCCCn1cc2c(c1-c1ccccc1Br)c(=O)n(C)c(=O)n2C,·,i,i,0.0%
Cc1ccc(C)c(NC(=O)C(Cc2ccccc2)n2cccc2)c1 (stereo not drawn),·,i,i,?
Oc1c(Cl)cc(Cl)cc1/C=N/Nc1ncc(Br)cn1,1µM*,i,i,-1.3%
CCOc1ccc(NC(=O)c2nc(S(=O)(=O)Cc3ccccc3F)ncc2Cl)cc1,11.2µM*!,i,i,?
Cc1c(C(=O)N2CCN(S(=O)(=O)c3cc(F)ccc3F)CC2)oc2ccccc12,8.5%,i,i,14.1µM*
Cc1ccc(NC(=O)Cc2cccs2)cc1Cl,1.8%,i,i,20µM*
COc1ccc(-c2oc3cc(OC)c(O)c(OC)c3c(=O)c2OC)cc1O,-0.6%,i,i,22.4µM*
Cn1c(=O)c2c(nc(SCC(=O)Nc3ccc(OC(F)(F)F)cc3)n2Cc2cccc(C(F)(F)F)c2)n(C)c1=O,·,i,i,-0.5%
Cc1ccc(S(=O)(=O)n2nccc2-c2c(-c3ccccc3)noc2C)cc1,0.8%,i,i,-13.2%
CCNC(=O)N1c2ccc(OC)cc2C(C)=CC1(C)C,-9.5%,i,i,12.6µM*
COC(=O)c1sc(S(=O)(=O)Nc2ccc(C)cc2)c(C(=O)OC)c1C,5.4%,i,i,20µM*
CCCCN(CC)C(=O)c1cc2c(=O)n3cccc(C)c3nc2s1,-1.8%,i,i,35.5µM*
CC(C)(C)C(=O)NC(=S)Nc1cc(C(F)(F)F)ccc1N1CCOCC1,18.5%,i,i,3.7%
Cc1ccc(C)c(N2CCN(C(=O)Cn3ncc4ccsc4c3=O)CC2)c1,15.8µM*,?,i,-5.9%
